High-throughput results: PubChem, several laboratories
TPT1 inh – Candida albicans TPT1 enzyme inhibitors, primary screen, biochemical, fluorescence polarization; tRNA 2'-phosphotransferase TPT1 (Candida albicans SC5314); recombinant caTPT1, FP RNA substrate dephosphorylation; inhibition, % at 5 µM; 300,000 tested, 0.81% active;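 active means inhibition above the mean of all tested compounds plus 3 SD, set per screening campaign, cut at about 24% in these data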;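 further: plate controls were DMSO alone for no effect and ferristatin control at 100 nM for full effect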
Myeloid diff 2 – induction of myeloid progenitor differentiation, primary screen, cell-based, flow cytometry, MLPCN library. ER-HoxA9 myeloid progenitors, lysozyme-GFP differentiation. calls only at 10 µM. 360,000 tested, 1% active;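 active means normalized GFP-positive differentiation at or above the plate's own cutoff, the solvent-only control mean plus 3 SD; inconclusive means no clear call, values can overlap the other calls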;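 further: cells exposed to compound for four days before flow analysis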
IDE cell activ – human IDE activators in live cells, primary screen, fluorescence polarization, HEK cells, FAbeta-B substrate. Insulin-degrading enzyme (Homo sapiens), P14735. FAbeta-B cleavage; 0% vehicle, 100% cell-free pure enzyme wells. activation, % at 5.96 µM. 340,000 tested, 0.073% active. AID 493087, 2011;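 active means activation above the mean of all tested compounds plus 3 SD, set per screening campaign, cut at about 17% in these data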
Target sequence (P14735 whole entry, looked up): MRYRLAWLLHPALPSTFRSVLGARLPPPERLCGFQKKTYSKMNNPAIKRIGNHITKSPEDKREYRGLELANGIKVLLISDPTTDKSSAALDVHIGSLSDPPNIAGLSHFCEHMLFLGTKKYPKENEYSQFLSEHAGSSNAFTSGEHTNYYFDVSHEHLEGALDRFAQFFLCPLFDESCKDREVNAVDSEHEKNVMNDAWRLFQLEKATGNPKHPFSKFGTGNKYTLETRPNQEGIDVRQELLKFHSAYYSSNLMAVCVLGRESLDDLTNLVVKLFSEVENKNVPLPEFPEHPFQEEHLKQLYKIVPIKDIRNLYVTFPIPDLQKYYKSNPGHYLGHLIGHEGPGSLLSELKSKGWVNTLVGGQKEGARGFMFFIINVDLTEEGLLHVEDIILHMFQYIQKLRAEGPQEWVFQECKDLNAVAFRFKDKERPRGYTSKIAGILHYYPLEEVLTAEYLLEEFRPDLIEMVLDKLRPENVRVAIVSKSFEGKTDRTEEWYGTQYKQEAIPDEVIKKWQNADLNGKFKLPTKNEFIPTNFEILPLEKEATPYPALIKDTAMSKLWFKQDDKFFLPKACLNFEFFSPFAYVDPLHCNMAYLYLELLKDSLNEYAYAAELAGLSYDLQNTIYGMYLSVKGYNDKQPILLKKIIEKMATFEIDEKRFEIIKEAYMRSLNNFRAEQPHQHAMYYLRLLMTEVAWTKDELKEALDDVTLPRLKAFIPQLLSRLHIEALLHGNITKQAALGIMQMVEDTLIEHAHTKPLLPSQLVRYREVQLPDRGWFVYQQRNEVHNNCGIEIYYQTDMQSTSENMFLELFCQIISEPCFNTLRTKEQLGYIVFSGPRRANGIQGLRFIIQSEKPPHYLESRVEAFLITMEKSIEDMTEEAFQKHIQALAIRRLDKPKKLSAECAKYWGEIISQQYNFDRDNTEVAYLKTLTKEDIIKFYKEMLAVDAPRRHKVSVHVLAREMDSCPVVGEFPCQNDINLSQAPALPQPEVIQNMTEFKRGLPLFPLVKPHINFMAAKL
CRFBP-R2 block – antagonists of CRF-BP/CRF-R2 complex, primary screen, cell-based, HEK293, calcium dye fluorescence, uHTS. 350,000 tested, 0.59% active. inhibition, % at 11.8 µM. CRF-induced calcium fluorescence;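 active means inhibition of the ligand-induced calcium signal above about 50% at the single tested concentration, limit read from the data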
IDE cell inh – human IDE inhibitors in live cells, primary screen, fluorescence polarization, HEK cells, FAbetaB substrate | FAbetaB cleavage | 320,000 tested, 0.41% active | Insulin-degrading enzyme (Homo sapiens), P14735 | inhibition, % at 5.59 µM;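 active means percent inhibition above the average of all tested compounds plus 3 SD, set per screening campaign, cut at about 16% in these data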;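 further: IDE supplied by intact live HEK cells; FP after avidin binding of uncleaved biotin substrate so inhibition keeps polarization high; 0% = DMSO wells and 100% = 60 µM reference IDE inhibitor Ii1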
CRFR2-BP ag – agonists of CRF-BP/CRF-R2 complex, primary screen, cell-based, HEK293, calcium dye fluorescence, uHTS; CRF-binding protein / CRF receptor 2 complex (human); calcium dye fluorescence (FLIPR); percent of saturating CRF peptide response; activation, % at 13.2 µM; 350,000 tested, 0.46% active; AID 588473, 2011;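 active means activation of at least 50%, plus an integration ratio under a set limit after plate pattern correction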;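 further: plate controls were neutral control wells without compound for no effect and CRF at EC100 for full effect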
IDE inh confirm – human IDE inhibitors in live cells, confirmation, fluorescence polarization, HEK cells, FAbetaB substrate; shares compounds with IDE cell inh; FAbetaB cleavage; inhibition, % at 5.59 µM; 1,200 tested, 51% active;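 active means mean inhibition across triplicate wells above the cutoff set by the earlier primary insulin-degrading enzyme screen, cut at about 16% in these data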;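 further: 0% = DMSO wells and 100% = 60 µM reference IDE inhibitor Ii1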
HEK cytotox – cytotoxicity in HEK cells, cytotoxicity control for IDE inhibitor project, cell-based, luminescence; shares compounds with IDE cell inh; HEK293 cytotoxicity, ATP luminescence; inhibition, % at 5.59 µM; 1,200 tested, 28% active; in the data active means inhibition above about 22%;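 further: 0% = vehicle wells and 100% = reference cytotoxic drug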
* marks the source's active call; other numbers are inactive results; i = inactive; ? = inconclusive; · = no result given. Most compounds without a hit are left out; they make up all but 2.6% or so of the library.

SMILES	TPT1 inh	Myeloid diff 2	IDE cell activ	CRFBP-R2 block	IDE cell inh	CRFR2-BP ag	IDE inh confirm	HEK cytotox
Cc1cc(C=C2C(=O)c3ccccc3C2=O)c(C)n1-c1ccccc1	20	i	-9	-51	-1	35	·	·
COc1ccc(C)cc1NCc1cc(=O)oc2cc(-c3ccccc3)c(O)cc12	-2	i	-12	-6	20*	1	5	19
Cc1noc(C)c1CSCC(=O)N1CCN(c2ccc(F)cc2)CC1	-3	i	0	23	9	3	·	·
COc1cccc2sc(Nc3nc4ccc(NC(C)=O)cc4s3)nc12	0	i	-16	11	24*	1	7	117*
O=c1oc2ccccc2nc1/C=C(O)/C=C/c1ccc(F)cc1	3	i	-5	-112	0	46	·	·
CCc1noc(C)c1C(=O)N1CCCSC1=Nc1ccccc1	4	i	10	5	2	-3	·	·
CC1(C(=O)NCc2ccccc2)CN(S(C)(=O)=O)CC(=O)N1CCCn1ccnc1 (stereo not given)	·	i	·	·	·	·	·	·
O=[N+]([O-])c1cccc(C=NNc2ccccc2)c1	·	i	5	-17	·	-1	·	·
COc1ccc(C(=O)/C=C/c2ccc(OC)c(CN3CCOCC3)c2)cc1	1	?	3	-16	1	0	·	·
COc1ccc(C2CC(c3ccccc3)=NN2C(=O)COC(=O)C2(C)CC2(Cl)Cl)cc1 (stereo not given)	-7	i	8	19	3	-2	·	·
C[C@@H]1CN([C@H](C)CO)C(=O)c2c(c3ccccc3n2C)-c2ccccc2CO[C@@H]1CN(C)S(=O)(=O)c1cccs1	·	i	·	-22	·	1	·	·
Cc1cc(C)c2c(=O)n(CC(=O)NC3CCCC3)sc2n1	-1	i	-50	-8	27*	1	2	80*
COc1ccc(-c2noc(CSc3nnc(-c4ccccc4)n3C)n2)cc1	-3	i	-18	17	17*	-1	9	16
COc1ccc(C(=O)N2CCN(c3cccc(C)c3C)CC2)cc1S(=O)(=O)NC1CC1	·	i	-1	7	·	0	·	·
CCCCn1nnc(NC(=O)c2ccc(-c3ccccc3)cc2)n1	1	i	-12	-12	18*	1	7	55*
CN1C(=O)c2cccc3c(N(C)C)ccc(c23)C1=O	10	i	-45	-44	46*	55*	52*	11
CCOc1ccccc1-n1c(SCC(=O)N2CCCc3ccccc32)nnc1-c1cccnc1	-1	i	-38	-7	33*	-1	17*	16
O=C(O)CCC(CNS(=O)(=O)c1ccccc1)C(F)(F)F (stereo not given)	0	i	-3	-1	0	2	·	·
O=C1CSC(=S)N1Nc1ccccc1	·	i	-18	-8	·	0	·	·
Cc1ccc(OCCSc2nnc(-c3ccncc3)n2C)cc1	-2	i	-39	2	36*	0	12	8
CCCCOc1ccc(C(=O)Nc2cc(C)c(OCC(=O)N3CCOCC3)c(C)c2)cc1	-10	i	-17	6	39*	2	10	25*
Cc1cccc(/C=C/C(=O)c2cc(Br)ccc(=O)c2O)c1	21	i	0	7	1	-2	·	·
